# Compound activity as filed in PubChem BioAssay.
# PrP 5UTR inh: suppresses PrP 5' UTR mRNA reporter expression; cell-based PrP 5' UTR mRNA reporter, plate reader; inhibition, % (concentration not given with the values); hit rate 0.35% among 340,000; AID 488862; in the data active = inhibition above about 52%
# MazF activator: activators of E. coli MazEF toxin-antitoxin RNase; FAM/BHQ RNA-DNA oligo cleavage fluorescence, 5 h; hit rate 0.32% among 350,000; activation, % at 20 µM; P0AE70; in the data active = activation above about 50%
# Target sequence (P0AE70 whole entry, looked up): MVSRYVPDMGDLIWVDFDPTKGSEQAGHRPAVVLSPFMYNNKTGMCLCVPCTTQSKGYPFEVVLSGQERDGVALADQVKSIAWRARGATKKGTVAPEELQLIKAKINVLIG
# DUSP3 inh: DUSP3 (human) phosphatase inhibition | recombinant VHR phosphatase, pNPP absorbance | P51452 | hit rate 0.52% among 290,000 | inhibition, % at 13.3 µM; in the data active = inhibition above about 50%
# Target sequence (P51452 whole entry, looked up): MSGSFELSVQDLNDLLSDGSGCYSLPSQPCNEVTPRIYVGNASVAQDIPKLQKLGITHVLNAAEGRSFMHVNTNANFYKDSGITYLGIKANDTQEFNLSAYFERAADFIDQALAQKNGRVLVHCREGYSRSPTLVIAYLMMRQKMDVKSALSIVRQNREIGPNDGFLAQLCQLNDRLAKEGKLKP
# PrPC surface inh: inhibitors of human cell surface prion protein PrPC | TR-FRET read-out | inhibition, % at 13.8 µM | hit rate 0.43% among 370,000 | AID 720596; in the data active = inhibition above about 24%
# PfHsp40 rescue: rescue of PfHsp40-mediated yeast toxicity; AID 504582; growth rescue, % at 12.5 µM; S. cerevisiae expressing PfHsp40, growth rescue, ATP luminescence; hit rate 0.68% among 340,000; in the data active = growth rescue above about 28%, passing the limit was not always enough;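 note: yeast W303a lacking pdr1 and pdr3 grown in galactose medium; growth measured after three days at 30 °C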
# BJeLR lethal: kills HRASV12-expressing BJeLR cells; BJeLR (HRASV12) viability, CellTiter-Glo ATP luminescence, 48 h; inhibition, % (concentration not given with the values); hit rate 0.17% among 300,000; AID 1554; in the data active = inhibition above about 50%
# A number is an active result; - = inactive; . = no result given; + = active, no number. Most compounds without a hit are left out; they make up all but 2.1% or so of the library.
SMILES,PrP 5UTR inh,MazF activator,DUSP3 inh,PrPC surface inh,PfHsp40 rescue,BJeLR lethal
O=Cc1ccc2cccnc2n1,-,-,-,-,-,-
CC1(C)CC(=O)C2=C(C1)OC(N)=C(C#N)C21CCN(Cc2ccccc2)CC1,-,50.3,-,-,-,-
CC(C)(C)NC(=O)CN(C(=O)CCC(=O)Nc1nccs1)c1ccc(F)cc1,-,-,-,-,-,-
COc1ccccc1N=Cc1c(C)c(C#N)c2[nH]c3ccccc3n2c1=O,-,143,-,-,-,-
CC(CCC(=O)NN)C1CCC2C3CCC4CC(O)CCC4(C)C3CCC12C (stereo not drawn),-,-,.,-,-,.
Cc1cc(C)n2nc(C(=O)NCC(=O)Nc3ccc(F)c(F)c3)nc2n1,-,-,.,-,-,-
CC(Sc1ncnc2sccc12)C(=O)Nc1ccc(C(N)=O)cc1 (stereo not drawn),-,54,-,-,-,-
CC(=O)N/N=C/c1c(C)[nH]n(-c2ccccc2)c1=O,-,-,-,-,-,-
COc1ccc(/C=N/NC(=O)c2nc(-c3ccccc3)n(-c3ccccc3)n2)c(O)c1,-,-,-,-,72,-
Cc1ccc(S(=O)(=O)N2[C@@H](c3ccc(Cl)cc3)C(C(=O)O)=CC[C@H]2c2ccc(Cl)c(Cl)c2)cc1,-,-,.,-,304,.
CN(C)C=Nc1c(Br)cc(Br)c2nonc12,-,228,-,-,-,-
CC1(C(=O)OCC(=O)Nc2ccc3ccccc3c2)CC1(Cl)Cl (stereo not drawn),-,-,-,-,46,-
CN(CC(=O)Nc1ccccc1Br)c1ncnc2sccc12,-,57,-,-,-,-
COc1ccccc1NC1=NCC(=O)N1Cc1ccccc1,-,-,-,-,-,-
COc1cccc(CNC(=O)COc2ccc(C(=O)c3ccccc3)cc2)c1,-,-,-,-,499,-
NS(=O)(=O)c1ccc(CCNc2nc3c(-c4cccc(F)c4)nnn3c3ccccc23)cc1,-,109.1,-,-,-,-
CCCCC(=O)NC(=S)NNC(=O)CCc1ccccc1,-,-,-,-,337,-
Cn1cccc1C(=O)N1CCN(S(=O)(=O)c2ccc(Br)s2)CC1,.,.,.,-,.,.
O=C(NC(NC(=S)Nc1cccc(C(=O)O)c1)C(Cl)(Cl)Cl)OCc1ccccc1 (stereo not drawn),-,-,-,-,-,-
CCC1CCCCN1CCCNC(=O)c1cn(C)c2ccc(S(=O)(=O)N(C)C3CCCCC3)cc2c1=O (stereo not drawn),-,-,-,-,38,-
Cc1cc(NC(=O)CCC(=O)N(Cc2ccco2)C(C(=O)NC2CCCC2)c2ccccc2F)no1 (stereo not drawn),-,-,-,-,-,-
CN(C)CCNC(=O)Cn1nc(C(F)F)cc1C1CC1,-,-,-,-,-,-
O=S1(=O)CC2c3ccc(F)cc3CN2CN1CCc1ccccc1 (stereo not drawn),.,.,.,-,.,.
Cc1nnc(SCC(=O)Nc2ccc(C(N)=O)cc2)n1-c1ccccc1,-,-,-,-,-,-
Cc1ccc2sc(-c3ccc(NC(=O)CCN4C(=O)c5ccccc5C4=O)cc3)nc2c1,.,.,54,-,.,-
SMILES,PrP 5UTR inh,MazF activator,DUSP3 inh,PrPC surface inh,PfHsp40 rescue,BJeLR lethal
CCCCn1c(N)c(N(CC(C)C)C(=O)c2ccc([N+](=O)[O-])o2)c(=O)[nH]c1=O,-,-,.,-,-,.
O=C(N/N=C/c1ccc(OC(=O)c2cccs2)cc1)c1ccccn1,-,-,53,-,-,-
N#Cc1nc(-c2ccc(Cl)cc2)oc1NCCc1ccccn1,-,-,-,-,67,-
O=C(O)c1ccc(COc2ccccc2Cl)cc1,-,-,-,-,-,-
CC(C)Oc1ccc(CCC(=O)N/N=C/c2ccc3c(c2)OCO3)cc1,-,-,51,-,-,-
Cc1ccc(NC(=O)CN(C)C(=O)c2cccnc2Nc2cccc(C(F)(F)F)c2)cc1,-,-,-,-,567,-
COc1ccc(C(=O)Nc2ccc3ccccc3c2)c(OC)c1,-,-,-,-,60,-
O=C(c1ccc([N+](=O)[O-])c(CS(=O)(=O)c2ccc(Cl)cc2)c1)N1CCCC1,-,-,-,-,41,-
CCOC(=O)C1CCC(C(=O)OCC)N1c1ccc(C=O)cc1 (stereo not drawn),.,-,.,-,.,.
Cc1cc(C(=O)N/N=C/c2ccc3c(c2)OCO3)c(C)o1,-,-,-,-,-,-
CCC(=O)C1=C(O)C(c2cccc(Oc3ccccc3)c2)CCC1=O (stereo not drawn),-,-,-,-,211,-
Cc1ccc(CN2CCN(C(=O)CC(C)C)CC2)cc1,-,-,-,-,-,-
Cc1cc(=O)n2nc(N3CCC(C(=O)NCc4ccccc4)CC3)sc2n1,-,-,52,-,-,-
COc1cccc(/C=N/NC(=O)c2nc(-c3ccccc3)cc(-c3ccccc3)n2)c1O,-,-,-,-,254,-
O=[N+]([O-])c1ccc(NC(=S)N2CCc3ccccc32)cc1,-,-,-,-,-,.
O=C(Nc1cc(S(=O)(=O)N2CCCCC2)ccc1O)c1ccccc1NS(=O)(=O)c1ccc(F)cc1,-,-,-,-,-,-
CCC1(c2ccc(Cl)cc2)NC(=S)N(c2ccccc2)N1 (stereo not drawn),-,-,-,-,-,-
COc1ccc(C(=O)O)cc1S(=O)(=O)Nc1ccccc1C(=O)NCc1ccc2c(c1)OCO2,-,-,.,-,-,.
CC1(C(=O)NS(=O)(=O)c2cccc(Cl)c2)CCN1C(=O)Cc1ccc(Cl)cc1Cl (stereo not drawn),.,.,.,-,.,.
O=c1ccc(N=Nc2ccccc2)ccc1O,-,-,-,-,102,-
O=C(c1cc2ccccc2o1)N1CCN(c2ccccc2Cl)CC1,-,-,-,-,187,-
O=C(Nc1ccnn1C1CCN(C(=O)c2cnsn2)CC1)c1cccc(F)c1,-,-,-,-,-,-
O=C(Cn1nc(C(F)F)cc1C1CC1)N1CCCC1,-,-,59,-,-,-
COC(=O)[C@@]12C[C@@H](CC(=O)NCc3ccc(C)o3)C(=O)N(Cc3ccco3)C1=CCC(C)(C)C2,.,.,.,-,.,.
COc1ccc(-c2ccc(SC)nn2)cc1,-,-,-,-,-,66
SMILES,PrP 5UTR inh,MazF activator,DUSP3 inh,PrPC surface inh,PfHsp40 rescue,BJeLR lethal
Cc1c(NC(=O)COc2ccc3ccccc3c2)c(=O)n(-c2ccccc2)n1C,.,-,-,-,.,-
c1ccc2c(c1)CCN(CCCNc1nc3ccccc3n3cnnc13)C2,-,-,54,-,-,.
N/C(=N\OC(=O)c1ccc(=O)n(Cc2ccccc2)c1)c1ccccn1,-,-,-,-,-,-
CC(=O)C1=C(C)Nc2ncnn2C1c1cccc(OCc2ccccc2)c1 (stereo not drawn),-,-,53,-,-,-
COc1ccc(OCCCC(=O)Nc2nc(-c3ccccn3)cs2)cc1,-,-,-,-,-,-
C[C@@H]1Cc2cc(O)c(O)c(O)c2C(=O)O1,.,.,.,-,.,.
O=S(=O)(O)c1ccc(N=Nc2ccccc2)cc1,-,-,-,-,-,-
CC1CCCC(C)N1CCCNC(=O)Cn1c(=O)c2cccn2c2cccnc21 (stereo not drawn),-,-,-,-,-,-
